PubChem BioAssay (NCI)
The panel holds about 79,000 compounds, 15% with a hit somewhere; the sample as a whole holds those more often. No stated cut-off is given here; in the data, active means growth inhibition above about 70%; inactive means the rest.

Key:
[1] = NCI Yeast Anticancer Drug Screen. Data for the rad50 strain (AID 155);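 further: 0% = growth of vehicle-only cultures of the same strain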; conditions: S. cerevisiae rad50 strain growth inhibition; at 50.0 µM; active compounds read high
In short: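 Genetically altered yeast (DNA repair pathway); compound treatment; growth inhibition vs vehicle ctrl.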

[2] = NCI Yeast Anticancer Drug Screen. Data for the mec2-1 strain (AID 157); conditions: S. cerevisiae mec2-1 strain, at 50.0 µM, active compounds read high
In short: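 Mutant yeast (mec2-1) grown with compound; growth inhibition relative to vehicle control reported.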

[3] = NCI Yeast Anticancer Drug Screen. Data for the sgs1 mgt1 strain (AID 161);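 further: 0% = growth of cultures given vehicle only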; conditions: S. cerevisiae sgs1 mgt1 strain, at 50.0 µM, active compounds read high
In short: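 This yeast growth screen uses a strain with defined DNA-repair lesions; compound-treated growth is compared with vehicle-treated growth.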

[4] = NCI Yeast Anticancer Drug Screen. Data for the cln2 rad14 strain (AID 165);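 further: 0% = growth equal to vehicle treated cultures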; conditions: S. cerevisiae cln2 rad14 strain, at 50.0 µM, active compounds read high
In short: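 Readout is yeast growth inhibition versus vehicle-treated controls, using a strain with cln2 and rad14 alterations exposed to compound.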

[5] = NCI Yeast Anticancer Drug Screen. Data for the bub3 strain (AID 167); conditions: S. cerevisiae bub3 mutant strain, at 50.0 µM, active compounds read high
In short: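 Yeast carrying a defined mutation is treated with each compound, and growth is compared with that of vehicle-exposed cells to give inhibition.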

[6] = NCI Yeast Anticancer Drug Screen. Data for the mlh1 rad18 strain (AID 175); conditions: S. cerevisiae mlh1 rad18 strain growth inhibition; at 50.0 µM; active compounds read high
In short: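 Genetically defined yeast (DNA repair-deficient) exposed to compounds; growth inhibition determined relative to vehicle.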

Measured: growth inhibition

CCCCCCCCCc1ccc(OC(=O)CCC)cc1
inactive: [1] 2.4% | [2] -22.6% | [3] -15.1% | [4] -50% | [5] -2.95% | [6] 20.7%

C/C(=N\NC(=O)c1cccnc1)c1cccc(/C(C)=N/NC(=O)c2cccnc2)n1.CC(=O)[O-].CC(=O)[O-].[Zn+2]
inactive: [1] -5.45% | [2] 5.15% | [3] -2.6% | [4] -15.2% | [5] -6.1% | [6] -4%

CCCCCCCCCCCCCCNC(=O)CCl
inactive: [1] 14.8% | [2] -17.5% | [3] -5.8% | [4] -8.5% | [5] -9.25% | [6] -16.2%

O=C(O)C1C2OC3C(OC(=O)C31)C2Cl (stereo unspecified)
inactive: [1] -4.5% | [2] 6% | [3] 9.85% | [4] -14.3% | [5] -6.5% | [6] -12.3%

Cn1c2c(c3ccccc31)CCN=C2C1CCCOC1=O (stereo unspecified)
inactive: [1] -27.6% | [2] -54.2% | [3] -21.1% | [4] -17.5% | [5] -9.3% | [6] -39.1%

COc1ccc(/C(=N\NC(=O)C(N)=O)C(c2ccc(OC)cc2)C2(O)C(=O)Nc3c(Cl)cccc32)cc1 (stereo unspecified)
inactive: [1] -9.45% | [2] -15.4% | [3] -49.5% | [4] 32.5% | [5] 0.3% | [6] -23.1%

ONC1=Nc2ccccc2C(=S)N2CSCC12 (stereo unspecified)
inactive: [1] -21% | [2] -13.4% | [3] -26.4% | [4] -19.6% | [5] -21.6% | [6] 15.9%

CC(C)(C)C(=O)C(C(c1ccccc1)N1CCOCC1)N1CCOCC1 (stereo unspecified)
inactive: [1] 21.7% | [2] -5.8% | [3] -33.6% | [4] -17% | [5] 5.7% | [6] -10.6%

N#CC(C#N)=C(C#N)Nc1ccc(F)cc1
inactive: [1] 1% | [2] -10.4% | [3] -16.6% | [4] -6.5% | [5] -13.4% | [6] -0.4%

OCC(F)(F)C(F)(F)C(F)(F)C(F)(F)C(F)(F)C(F)(F)C(F)(F)C(F)F
inactive: [1] 23.9% | [2] -11.2% | [3] -30.8% | [4] -11.5% | [5] 5.15% | [6] 8.6%

CCOC(=O)c1cn2ccccc2c1C(=O)OCC
inactive: [1] 3.5% | [2] -3.1% | [3] -7.45% | [4] -23.2% | [5] -4.1% | [6] -14.8%

CN(CC(=O)c1ccc(Cl)cc1)Cc1ccccc1
inactive: [1] -1.45% | [2] -8.8% | [3] 3.4% | [4] -25.3% | [5] 0.9% | [6] -3.5%

CNS(=O)(=O)c1ccc(C)cc1
inactive: [1] 2.15% | [2] -6% | [3] 0.6% | [4] 3.25% | [5] 0.45% | [6] 0.35%

Br/C(=N\Nc1nn[nH]n1)c1ccncc1
inactive: [1] -15.1% | [2] 1.75% | [3] -26.1% | [4] -22% | [5] -21.8% | [6] -28.9%

Cc1ccc(C(=O)/C=C\c2ccc(Cl)c(Cl)c2)cc1
inactive: [1] -14.9% | [2] -5.8% | [3] 23.3% | [4] -5.5% | [5] 35.7% | [6] 5.6%

O=C(NC(Cc1ccccc1)C(=O)O)Oc1ccc2ccccc2c1 (stereo unspecified)
inactive: [1] 2.9% | [2] 8.25% | [3] 6.1% | [4] -0.95% | [5] -4.8% | [6] -5.2%

N#C/C(=C\c1cc(Br)cc(Br)c1O)c1ccc([N+](=O)[O-])cc1
inactive: [1] -2.7% | [2] -10.9% | [3] -6.8% | [4] 17.1% | [5] 22.3% | [6] -2.6%

Cc1ccc2c(c1)C(C)(C)CCC2
inactive: [1] -2.1% | [2] -18.4% | [3] -18.4% | [4] -59.6% | [5] -9.1% | [6] 4.95%

CN(C)c1ccc(N=Nc2ccc3nc[nH]c3c2)cc1
inactive: [1] -3.15% | [2] 6.65% | [3] 42% | [4] -6.1% | [5] -3.3% | [6] 26.5%

CN(C)c1ccc(C=C2C(=O)CC(C)(C)CC2=O)cc1
inactive: [1] 12.5% | [2] 10.2% | [3] 23.1% | [4] 16.1% | [5] 5.85% | [6] -8.4%

CC(=O)OCC1OC(n2c(C)c(N=Nc3ccc(C)cc3)c(C)c(C#N)c2=S)C(OC(C)=O)C(OC(C)=O)C1OC(C)=O (stereo unspecified)
inactive: [1] -8.05% | [2] -14.4% | [3] 11.9% | [4] 2.65% | [5] -10.8% | [6] -2.75%

Brc1ccc(-c2ccc(-c3ccc(Br)cc3)s2)cc1
inactive: [1] 30.4% | [2] 13.8% | [3] 36.5% | [4] 19.8% | [5] -1.55% | [6] 4%

CC(=O)Nc1cc2c(cc1Br)-c1ccccc1C2=O
inactive: [1] -15% | [2] -3.5% | [3] 15.4% | [4] -31.7% | [5] 9.45% | [6] -2.15%

CCC(/C=N\O)CC
inactive: [1] -12.8% | [2] 2.6% | [3] 11.4% | [4] -4.05% | [5] -3.05% | [6] 17.1%

Clc1ccc2c(c1)CCc1cccnc1C2=C1CCNCC1
inactive: [1] 8.55% | [2] -4.5% | [3] -20.6% | [4] 16.1% | [5] 0.4% | [6] -15.1%

CCCCCCC1CCCCC1
inactive: [1] -35% | [2] -41.7% | [3] -29% | [4] 19.9% | [5] -28.8% | [6] -20%

CCCCCCCCCCCCCCCCCCN(C)C
inactive: [1] 54% | [2] 23.1% | [3] 13.8% | [4] -64.9% | [5] 46.7% | [6] 25.9%

O=C(/C=C/c1ccccc1)OCCCl
inactive: [1] -23.4% | [2] -15.1% | [3] -17.9% | [4] -14.1% | [5] -22.4% | [6] -7.35%

COC(=O)c1nc(N)nc(N)c1[N+](=O)[O-]
inactive: [1] -8.45% | [2] -17.7% | [3] -22.6% | [4] -15.2% | [5] -4.05% | [6] -14.9%

CSC(=N)N1N=C2c3ccccc3CC[C@@H]2[C@@H]1c1ccccc1
inactive: [1] -0.1% | [2] -7.3% | [3] -18.9% | [4] 38% | [5] -10.8% | [6] -18.4%

CCc1nc(N)nc(N)c1-c1ccc2c(c1)nnn2C
inactive: [1] 19.9% | [2] 14.8% | [3] 9.05% | [4] -9.75% | [5] 11.6% | [6] 17.9%

CCN1c2ccccc2CC(CCN(C(C)C)C(C)C)(C(N)=O)c2ccccc21 (stereo unspecified)
inactive: [1] 40.9% | [2] 4.9% | [3] 24.8% | [4] 21.3% | [5] -3.1% | [6] -0.9%

COc1nc(OC)c2cnn(-c3ccc(Cl)cc3)c2n1
inactive: [1] -10.5% | [2] -4.6% | [3] -6.45% | [4] -3% | [5] 3.7% | [6] -7.35%

CNC(=O)c1ccccc1CC1(O)CCCC1
inactive: [1] -9.85% | [2] -15.5% | [3] -0.5% | [4] 8.5% | [5] -9.75% | [6] -25.1%

Cc1cc2c(-c3ccc(Cl)cc3)oc(-c3ccc(Cl)cc3)c2cc1C
inactive: [1] -7.35% | [2] 15.8% | [3] -6.35% | [4] 2.85% | [5] -15.4% | [6] -9.5%

CCN(CC)CCOc1ccccc1C(C)C
inactive: [1] 14.6% | [2] 7.5% | [3] 17.1% | [4] 19.5% | [5] 4% | [6] 25.1%

CC(C)C1CC(C(C)C)C(O)C(C(C)C)C1 (stereo unspecified)
inactive: [1] 11.8% | [2] 1.55% | [3] 6.6% | [4] -5.9% | [5] 5.45% | [6] 15.7%

COc1ccc(/C=C2\Oc3cc(OC(C)=O)ccc3C2=O)cc1
inactive: [1] -66.9% | [2] -44.6% | [3] -15.2% | [4] 12.2% | [5] -14.6% | [6] -21.8%

C/C(=N/NC(=O)C1CCCO1)c1ccc(C)cc1 (stereo unspecified)
inactive: [1] 0.95% | [2] -6.5% | [3] -4.75% | [4] -92% | [5] -6.5% | [6] -28.9%

COc1ccc(NC(=O)Nc2ccc(NC(C)=O)cc2)c(OC)c1
inactive: [1] -6% | [2] -18.2% | [3] 14.5% | [4] 7.65% | [5] 17.1% | [6] 10.7%

O=[N+]([O-])c1ccc(CN(Cc2ccc([N+](=O)[O-])cc2)c2ccc3c(c2)C(O)c2ccccc2-3)cc1 (stereo unspecified)
inactive: [1] 9.95% | [2] 1% | [3] 7.8% | [4] 7.85% | [5] 1.8% | [6] 12.2%
